mHTT-CaM PPI inh – mHTT-calmodulin interaction abrogation; P42858; AlphaScreen His-mHTT/GST-CaM binding, luminescence; inhibition, % at 15 µM; actives 3.6% (n = 190,000)
Target sequence (P42858 whole entry, looked up, change not shown): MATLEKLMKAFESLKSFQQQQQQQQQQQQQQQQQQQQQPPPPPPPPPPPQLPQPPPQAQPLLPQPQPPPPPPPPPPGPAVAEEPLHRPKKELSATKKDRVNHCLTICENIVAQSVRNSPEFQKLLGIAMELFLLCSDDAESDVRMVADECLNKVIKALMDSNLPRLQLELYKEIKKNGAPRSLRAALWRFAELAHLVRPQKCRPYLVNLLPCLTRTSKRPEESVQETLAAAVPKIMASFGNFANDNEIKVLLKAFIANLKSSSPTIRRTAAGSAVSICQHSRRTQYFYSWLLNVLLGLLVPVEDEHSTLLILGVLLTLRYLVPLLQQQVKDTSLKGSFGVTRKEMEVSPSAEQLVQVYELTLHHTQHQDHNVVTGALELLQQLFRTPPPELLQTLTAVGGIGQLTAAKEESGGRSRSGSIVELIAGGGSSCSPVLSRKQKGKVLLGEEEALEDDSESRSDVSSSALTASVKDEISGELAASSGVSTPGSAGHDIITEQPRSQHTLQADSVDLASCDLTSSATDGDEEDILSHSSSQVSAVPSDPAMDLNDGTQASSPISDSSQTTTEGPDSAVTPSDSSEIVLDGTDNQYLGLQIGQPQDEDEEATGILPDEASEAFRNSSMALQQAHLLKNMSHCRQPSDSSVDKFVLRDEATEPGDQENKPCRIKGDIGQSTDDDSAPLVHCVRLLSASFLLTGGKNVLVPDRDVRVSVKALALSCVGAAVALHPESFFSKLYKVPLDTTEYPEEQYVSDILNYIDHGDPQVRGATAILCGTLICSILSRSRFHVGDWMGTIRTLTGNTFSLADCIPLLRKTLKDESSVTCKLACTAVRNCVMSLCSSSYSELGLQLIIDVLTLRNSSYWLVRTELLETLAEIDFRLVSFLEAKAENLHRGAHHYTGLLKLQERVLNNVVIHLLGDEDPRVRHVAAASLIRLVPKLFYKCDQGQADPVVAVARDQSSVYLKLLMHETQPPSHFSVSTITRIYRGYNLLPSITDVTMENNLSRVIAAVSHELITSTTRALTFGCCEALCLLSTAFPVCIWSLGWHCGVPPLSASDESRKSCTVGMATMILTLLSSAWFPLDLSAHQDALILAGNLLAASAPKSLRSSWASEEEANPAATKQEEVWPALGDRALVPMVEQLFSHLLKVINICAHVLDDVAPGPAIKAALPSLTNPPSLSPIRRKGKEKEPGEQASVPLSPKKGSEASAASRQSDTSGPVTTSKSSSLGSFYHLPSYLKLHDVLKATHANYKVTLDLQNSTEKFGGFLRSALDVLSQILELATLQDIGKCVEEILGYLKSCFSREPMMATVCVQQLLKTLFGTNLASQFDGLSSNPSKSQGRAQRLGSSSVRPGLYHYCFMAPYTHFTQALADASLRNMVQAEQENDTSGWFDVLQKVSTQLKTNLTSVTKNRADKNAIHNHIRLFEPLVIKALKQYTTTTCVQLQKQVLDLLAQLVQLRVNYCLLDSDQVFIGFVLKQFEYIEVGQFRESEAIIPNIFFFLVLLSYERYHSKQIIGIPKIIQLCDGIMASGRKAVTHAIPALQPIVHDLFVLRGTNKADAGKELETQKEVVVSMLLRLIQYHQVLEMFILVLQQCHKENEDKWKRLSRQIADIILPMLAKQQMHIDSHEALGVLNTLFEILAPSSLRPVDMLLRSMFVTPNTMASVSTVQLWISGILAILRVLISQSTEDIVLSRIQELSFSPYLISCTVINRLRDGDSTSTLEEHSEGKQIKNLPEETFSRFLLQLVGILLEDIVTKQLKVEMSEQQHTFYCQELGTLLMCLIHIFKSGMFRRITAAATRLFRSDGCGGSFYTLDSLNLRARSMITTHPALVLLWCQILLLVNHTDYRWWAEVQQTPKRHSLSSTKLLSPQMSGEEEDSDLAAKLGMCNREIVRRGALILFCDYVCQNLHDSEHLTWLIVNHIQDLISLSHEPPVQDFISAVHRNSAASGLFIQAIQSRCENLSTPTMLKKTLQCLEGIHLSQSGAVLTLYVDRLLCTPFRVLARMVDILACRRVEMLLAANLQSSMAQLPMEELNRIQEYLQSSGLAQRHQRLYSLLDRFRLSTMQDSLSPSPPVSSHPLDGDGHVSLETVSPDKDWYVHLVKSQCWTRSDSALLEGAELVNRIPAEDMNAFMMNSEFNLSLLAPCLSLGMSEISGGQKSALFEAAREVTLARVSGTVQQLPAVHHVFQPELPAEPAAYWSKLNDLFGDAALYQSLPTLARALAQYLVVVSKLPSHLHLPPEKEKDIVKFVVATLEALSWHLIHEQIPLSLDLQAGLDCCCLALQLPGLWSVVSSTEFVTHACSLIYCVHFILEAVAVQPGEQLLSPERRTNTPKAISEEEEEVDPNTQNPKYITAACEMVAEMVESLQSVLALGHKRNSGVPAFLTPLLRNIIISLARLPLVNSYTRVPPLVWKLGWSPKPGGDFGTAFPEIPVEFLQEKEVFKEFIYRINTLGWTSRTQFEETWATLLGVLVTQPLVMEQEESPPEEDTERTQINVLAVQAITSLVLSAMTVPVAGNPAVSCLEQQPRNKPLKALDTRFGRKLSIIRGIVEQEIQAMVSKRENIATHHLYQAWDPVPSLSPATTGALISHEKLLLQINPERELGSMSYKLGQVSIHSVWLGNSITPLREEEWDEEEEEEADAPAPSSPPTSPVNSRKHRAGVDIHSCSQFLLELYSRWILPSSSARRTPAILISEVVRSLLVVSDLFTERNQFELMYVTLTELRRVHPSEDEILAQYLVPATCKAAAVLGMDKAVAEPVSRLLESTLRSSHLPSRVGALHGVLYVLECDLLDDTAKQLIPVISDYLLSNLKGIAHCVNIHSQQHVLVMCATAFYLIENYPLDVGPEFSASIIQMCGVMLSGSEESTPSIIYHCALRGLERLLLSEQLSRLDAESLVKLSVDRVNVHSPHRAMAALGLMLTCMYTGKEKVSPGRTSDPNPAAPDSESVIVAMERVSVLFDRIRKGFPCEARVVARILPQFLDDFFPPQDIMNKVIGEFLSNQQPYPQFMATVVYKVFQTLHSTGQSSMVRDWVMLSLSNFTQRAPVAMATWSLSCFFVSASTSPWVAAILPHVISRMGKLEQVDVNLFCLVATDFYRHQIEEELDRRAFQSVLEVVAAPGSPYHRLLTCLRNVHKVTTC
Pf apPOL block – Pf-apPOL DNA polymerase inhibition. AID 1794808. inhibition, % at 10 µM. actives 0.25% (n = 210,000). Recombinant Pf-apPOL, molecular beacon fluorescence, 1.5 h
Of the large screens only hits and unclear results are named; the others gave an inactive call. Shown are actives, neighbours in structure and some others; about 3.6% of the full set was active somewhere. Rule as the data show it: active = inhibition above about 50%; inactive = the rest.

Cn1c(N2CCC(C(=O)N3CCN(c4ccccc4F)CC3)CC2)cc(=O)n(C)c1=O	none
Cc1nc(N)sc1-c1csc(Nc2ccc([N+](=O)[O-])cc2)n1	mHTT-CaM PPI inh 99
Nc1ccc(-c2nc3ccc(-c4nc5ccc(N)cc5[nH]4)cc3[nH]2)cc1	mHTT-CaM PPI inh 51
CN1C(=O)c2cccnc2Sc2cc(C(=O)NCc3cccc(Cl)c3)ccc21	mHTT-CaM PPI inh 52
COc1cc(Br)c(CN2CCN(C=O)CC2)cc1OC	none
Cc1csc(NC(=O)CN2CCC(c3nnc(C4CC4)o3)CC2)n1	none
Cc1cc2nn(-c3ccc(Cl)cc3)nc2cc1NC(=O)c1ncn[nH]1	none
Cc1noc(NS(=O)(=O)c2ccc(N/C=C3/CCCCC3=O)cc2)c1C	none
COc1ccc(Br)c(C(=O)NCC2CCN(C(=O)Oc3ccccc3)CC2)c1	none
CCOc1cc(C(Nc2ccccn2)c2ccc3cccnc3c2O)ccc1O (stereo not drawn)	mHTT-CaM PPI inh 100
CCn1cc(/C=C2\C(=O)NC(=O)N(c3ccc4c(c3)OCO4)C2=O)c2ccccc21	none
OC(c1ccccn1)C1CCN(Cc2cccs2)CC1 (stereo not drawn)	none
CCCOc1ccc(CN2CCCC2c2cc(C)no2)cc1 (stereo not drawn)	none
O=C1NC(=Nc2ccccc2)S/C1=C/c1cc(Br)ccc1O	mHTT-CaM PPI inh 55
CCCCNS(=O)(=O)c1cc(Br)cc2c1N(C(C)=O)CC2	none
CC(C)(C)C(=O)NC(Nc1ccc([N+](=O)[O-])cc1)C(Cl)(Cl)Cl (stereo not drawn)	none
Cc1nn(CC(=O)NN=Cc2c(F)cccc2Cl)c(C)c1Br	none (no result: mHTT-CaM PPI inh)
Cn1ncc(Br)c1C(=O)N1CCCC1c1cccc(F)c1 (stereo not drawn)	none
COC(CNC(=O)c1cnn2c(C)c(Cc3cccc(Cl)c3)c(C)nc12)OC	mHTT-CaM PPI inh 61.0
CCOc1ccc(Nc2cc(N3CCOCC3)c3noc4c3c2C(=O)c2ccccc2-4)cc1	none
CCOc1ccc(NC(=O)C2(C)Oc3cccnc3N(CC)C2=O)cc1 (stereo not drawn)	none
O=[N+]([O-])c1cc(SCc2ccco2)c2c(C3OCCO3)nn(-c3ccccc3)c2c1	mHTT-CaM PPI inh 78.0
O=C(CN1N=C(c2ccc(Cl)cc2)CCC1=O)NCCN1CCc2ccccc2C1	mHTT-CaM PPI inh 52
O=C1NC(=O)C2C3C=CC(C3=C(c3ccccc3)c3ccccc3)C12 (stereo not drawn)	mHTT-CaM PPI inh 57
COc1ccc(C2C(C(=O)Nc3ccccc3)=C(C)Nc3nc(-c4ccccc4)nn32)c(OC)c1 (stereo not drawn)	none
Cc1ccc(CNC(=O)C2CCN(c3ccc(N4CCCCC4)nn3)CC2)cc1	none
CCc1c(C(=O)NCC2CCCO2)cnn1-c1ccc(C)cc1 (stereo not drawn)	none
O=C(Nc1nnc(COc2ccccc2)o1)c1ccccn1	none
Cc1c(Cl)cccc1S(=O)(=O)NCCC1CCN(C(=O)c2ccccc2)CC1	mHTT-CaM PPI inh 53
Cc1ccc(OCCSc2ncnc3nc[nH]c23)cc1C	none
CN(C)C=Nc1c(C#N)cnn1-c1ncnc2sc(-c3ccccc3)cc12	mHTT-CaM PPI inh 82.0
COCc1noc(C2CCCCN2Cc2nc(-c3ccccn3)no2)n1 (stereo not drawn)	none
COc1ccc2c(c1)c(CC(=O)NCc1cccnc1)c(C)n2C(=O)c1ccc(Cl)cc1	mHTT-CaM PPI inh 58
CCC(=O)N1CCN(c2nc3c(s2)CC(C(=O)Nc2ccc(OC)cc2C)CC3)CC1 (stereo not drawn)	none
Cc1ccc(CCNC(=O)C2CCCN(C(=O)Cc3cccc4ccccc34)C2)cc1 (stereo not drawn)	none
Cc1nn(C)c2c(=O)n(CC(=O)NCc3cccc(C(F)(F)F)c3)ccc12	none
Cc1nc2c(C(=O)NCc3ccccc3)cnn2c(C)c1Cc1cccc(Cl)c1	none
COc1ccc(C)cc1NC(=O)N1CC2CCCN2c2ccccc21 (stereo not drawn)	mHTT-CaM PPI inh 83.3
Cc1nc2c(C(=O)NCC3CCCO3)cnn2c(C)c1Cc1cccc(Br)c1 (stereo not drawn)	mHTT-CaM PPI inh 96
Cn1c(Cc2ccccc2)nnc1SCc1c(Cl)cccc1[N+](=O)[O-]	none
COc1ccccc1N1CCN(C(=O)c2ccc(Cl)cc2[N+](=O)[O-])CC1	none
Nc1ccc(-c2ccc(S(=O)(=O)c3ccc(-c4ccc(N)cc4)cc3)cc2)cc1	mHTT-CaM PPI inh 62
Clc1ccc(-c2csc(Nc3ccccc3)n2)cc1	none (no result: mHTT-CaM PPI inh)
CC1=C(C#N)C(=O)NC(=O)/C1=C\c1ccc(-c2cc([N+](=O)[O-])ccc2Cl)o1	none
CC1(C)CC(=O)C2=C(C1)NC1=C(C(=O)c3ccccc31)C2c1ccc(O)cc1 (stereo not drawn)	none
C=CCn1c(=O)c(C(=O)Nc2ccc(Cl)cc2OC)c(O)c2ccccc21	none
COc1ccc(C2=NN3C(C2)c2ccccc2OC32CCCCC2)cc1OC (stereo not drawn)	none
CC(C)CC(C(=O)N1CCOCC1)N1C(=O)C2C3c4ccccc4C(c4ccccc43)C2C1=O (stereo not drawn)	mHTT-CaM PPI inh 54.8
Cc1csc(-c2nnc(NC(=O)COc3ccccc3F)o2)c1	none
O=C(NC(Nc1ccc([N+](=O)[O-])cc1)C(Cl)(Cl)Cl)c1cccc(Cl)c1 (stereo not drawn)	mHTT-CaM PPI inh 100
Cc1cccc(C(=O)NCC2CCCO2)c1 (stereo not drawn)	none
CCN(CC)c1ccc(Nc2nc(-c3ccc(OC)cc3)cs2)cc1	mHTT-CaM PPI inh 80.5
O=[N+]([O-])c1cc(S(=O)(=O)N2CCc3ccccc32)ccc1N1CCc2ccccc21	mHTT-CaM PPI inh 74
CCCOC(=O)c1ccc(Oc2coc3c(CN(C)C)c(O)ccc3c2=O)cc1	none
COc1cccc(C2CC(c3ccc(Br)cc3)=NN2C(=O)c2ccncc2)c1OC (stereo not drawn)	mHTT-CaM PPI inh 61
CCOC(=O)c1cccc(NC(=O)N2CC(CC)Oc3ccccc32)c1 (stereo not drawn)	none
Cc1cc(Sc2cc(C)c(O)c(C(C)(C)C)c2)cc(C(C)(C)C)c1O	none (no result: Pf apPOL block)
Cn1ccc2c(N3CCCC3)cc3c(c21)C1CCC3C1 (stereo not drawn)	none
COc1cccc(CNc2ccc3c(c2)ncn3C)c1O	none
CC1CCN(c2ncc3c(n2)CCN(CCc2ccccc2)C3)CC1	none
CC(=O)C1=C(C)NC(SCC(=O)c2ccc([N+](=O)[O-])cc2)=C(C#N)C1c1ccccc1 (stereo not drawn)	mHTT-CaM PPI inh 59
O=c1oc(-c2ccc(Cl)cc2)nc2ccc(Br)cc12	none
O=C1C2=C(Nc3[nH]n(-c4ccccc4)c(=O)c3C2c2ccc([N+](=O)[O-])cc2)c2ccccc21 (stereo not drawn)	mHTT-CaM PPI inh 50
COCCn1cc2c3c(cccc31)CN(C(=O)c1ccccc1)CC2	none
Nc1ccc(-c2ccc(S(=O)(=O)c3cccc(N)c3)cc2N)cc1	mHTT-CaM PPI inh 69
O=C(O)c1ccccc1N=Cc1nc(-c2ccccc2F)oc1O	Pf apPOL block 96
CCN1c2cc(C)ccc2-n2cccc2C12CCN(C(=O)Nc1ccccc1F)CC2	none
Fc1ccc(C2CC(c3ccccc3Cl)n3ncnc3N2)cc1 (stereo not drawn)	none
Cn1c(Sc2ncnc(Sc3nnc(C(F)(F)F)n3C)c2[N+](=O)[O-])nnc1C(F)(F)F	none (no result: mHTT-CaM PPI inh)
O=C(CCSc1ccccc1)NCC(O)(c1ccccc1)C(F)(F)F (stereo not drawn)	none
Cc1ccc(C(=O)Nc2c3c(nn2-c2cccc(C)c2C)CSC3)cc1	none
O=C(Cc1ccc(F)cc1)Nc1nnc(C2CC(=O)N(c3ccc(F)cc3)C2)o1 (stereo not drawn)	mHTT-CaM PPI inh 80.0
COc1ccc(OC)c(NC(=O)c2c(NC(=O)CNCc3ccccc3)sc3c2CCC3)c1	none
CC(=O)c1ccc(NC(=O)CCC(=O)Nc2ccc(C(C)=O)cc2)cc1	none

Screening data from PubChem.
